# According to PubChem BioAssay AID1347139 (National Center for Advancing Translational Sciences (NCATS), 2019):
# The other results are listed elsewhere or left out. Records with an inconclusive call do not appear. Activity calls are given as the source filed them. Calls follow the shape of the dose curve; as a rule, active = well fitted inhibition curve with a large enough effect; inconclusive = small, poorly fitted or top-dose-only effect; inactive = no such curve, though single readings can be large or run the other way.
# Assay: qHTS of pediatric cancer cell lines to identify multiple opportunities for drug repurposing: Orthogonal 3D viability screen for TC32 cells
# Conditions: TC32 3D spheroid viability, PI/Hoechst imaging, 72 h; series mostly up to 30.7 µM
# Text: Drug repurposing or repositioning has been offered as a strategy for drug development in oncology programs. This approach has special potential for childhood cancers and other rare or orphan diseases, where the expected return on new drug development has been a disincentive to pharmaceuticals. […] In this project we exploit the poly-pharmacology of drugs to discover new indications via phenotypic screening of a panel of 19 well-characterized cell lines derived from solid tumors seen in children and adolescents. The goal is to identify approved drugs with previously unrecognized anticancer properties that has the potential to reveal new mechanisms and biological processes involved in carcinogenesis or drug resistance. We employed a titration-based paradigm (quantitative high-throughput screening or qHTS), where all compounds were tested at multiple concentrations for their effect on cell viability. Concentration-response curves (CRCs) were derived directly from the primary screen, and both potency and efficacy values were used to identify compounds with robust bioactivity profiles. […] These two assays will be used to validate active compounds and assess the correlation of compound's potency in 2D vs 3D cultures on selected cell lines. Assay Submitter: Nathalia J. Martinez, National Center for Advancing Translational Sciences, National Institutes of Health, Rockville, MD, USA; email: natalia.martinez@nih.gov Shen, M et al. Quantitative high-throughput phenotypic screening of pediatric cancer cell lines identifies multiple opportunities for drug repurposing. Oncotarget 2017 Dec 19;9(4):4758-4772. PMID 29435139.
# The cells were obtained from University of North Carolina (UNC), Pediatric Preclinical Testing Program (PPT), and Coriell Institute (CI). qHTS viability in 3D culture: Cells were assayed in phenol red-free growth media at a density of 1,000 cells/well, with the exception of Daoy, and SH-N-SH which were assayed at 1,500 cells/ well. Thirty muL of cells were dispensed into 384-well, ULA, round bottom plates (Corning) using a Multidrop dispenser. Plates were spun down at 1,000 rpm for 1 min and incubated at 37 degrees C, 5% CO2, under a humidified atmosphere for either 24 (Daoy) or 48 hours (all other cell lines) to allow spheroid formation. Ninety-two nanoliter of compounds and controls (neutral control DMSO or positive control bortezomib at final concentrations of 0.5 µM) were subsequently transferred via GNF Pintool. Plates were sealed using a breathable seal (Diversified Biotech, Dedham, MA) and incubated for 72 hours at 37 degrees C. Spheroid viability was first determined by high-content imaging using Hoechst 33342 and Propidium Iodide (PI, ThermoFisher Scientific), followed by addition of CellTiter-Glo 3D (Promega). Specifically, 3 µL/well of PBS containing a 1:500 dilution of both dyes was dispensed using Multidrop. Dyes were incubated for 1 hour before imaging using the Celigo Image Cytometer. Then, 20 µl of CellTiter-Glo 3D were added per well. Plates were incubated for 30 min at RT on a VWR microplate shaker (300 rpm) and analyzed for luminescence intensity using a ViewLux High-throughput CCD imager equipped with clear filters. Image analysis was done using the Celigo Tumorsphere 1+2+3 application software as previously described. […] The data were exported to Excel, and the average fluorescent intensities were used to calculate the ratio of PI over Hoechst, which was used to quantify viability. […]
row,Structure (SMILES),Potency
1,COC(=O)Nc1nc2ccc(Sc3ccccc3)cc2[nH]1,810 nM (active)
2,CC[C@H]1CN2CCc3cc(OC)c(OC)cc3[C@@H]2C[C@@H]1C[C@H]1NCCc2cc(OC)c(OC)cc21,323 nM (active)
3,C=C1C(=CC=C2CCC[C@]3(C)[C@@H]([C@H](C)C=C[C@H](C)C(C)C)CC[C@@H]23)C[C@@H](O)C[C@@H]1O,inactive
4,CC[C@]1(O)C[C@@H]2CN(CCc3c([nH]c4ccccc34)[C@@](C(=O)OC)(c3cc4c(cc3OC)N(C)[C@H]3[C@@](O)(C(=O)OC)[C@H](OC(C)=O)[C@]5(CC)C=CCN6CC[C@]43[C@@H]65)C2)C1,32.3 nM (active)
5,CC(NCc1ccc2c(c1)nc(NC(=O)c1ccc(-c3cn[nH]c3)s1)n2CC(C)(C)O)C(C)(C)C (stereo not given),1620 nM (active)
